From PubChem BioAssay
Sampled rows, rich in hits. Any-hit rate of the full collection: about 3.4%.
MEKK2wt PB1 HTS = modulators of MEK5 binding to wildtype MEKK2, primary screen, biochemical, multiplex bead flow cytometry, Alexa488-MEK5; Alexa488-MEK5 binding to MEKK2 WT; actives lie on both sides; binding response (% of control), % at 10 µM; hit rate 1.1% among 290,000; AID 1531, 2009; in the data active = binding response below about 67% or above about 130%
MEKK3 PB1 HTS = modulators of MEKK3-MEK5 PB1 binding, primary screen, biochemical, wildtype MEKK3, multiplex bead flow cytometry, Alexa488-MEK5; AID 1529, 2009; hit rate 1.4% among 290,000; bead-based flow cytometry, Alexa488-MEK5 binding to MEKK3; actives lie on both sides; 0 = blocked by unlabeled MEK5, 100 = vehicle; binding response (% of control), % at 10 µM;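 active = binding response more than 3 SD above or below the average of its plate-row segment, actives on both sides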;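 also: Alexa488 bead fluorescence after subtracting the streptavidin-only scavenger bead signal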
MEKK2 mut-MEK5 = MEK5 binding signal on mutant MEKK2 PB1, primary screen, biochemical, multiplex bead flow cytometry, Alexa488-MEK5; Alexa488-MEK5 binding to MEKK2 mutant; percent response, % at 10 µM; hit rate 0.35% among 290,000; AID 1530, 2009; in the data active = percent response above about 24%, passing the limit was not always enough
TMEM16A act = TMEM16A chloride channel activators or potentiators, primary screen, cell-based, HTS | AID 623877, 2012 | Anoctamin-1 (Mus musculus), Q8BHY3 | hit rate 0.3% among 340,000 | B-score at 10 µM | HEK293 TMEM16A/YFP-H148Q/I152L, iodide quench fluorescence; stronger effect = lower value;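 active = fluorescence-ratio B-score plate-corrected deviation score at least 3 library SD below zero, with starting fluorescence score within 5 deviations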;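 also: channel opened by trigger with iodide after compound preincubation; score built on the fluorescence ratio of max minus min over baseline; more negative score means more quench and so TMEM16A activation or potentiation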
Target sequence (Q8BHY3 whole entry, looked up): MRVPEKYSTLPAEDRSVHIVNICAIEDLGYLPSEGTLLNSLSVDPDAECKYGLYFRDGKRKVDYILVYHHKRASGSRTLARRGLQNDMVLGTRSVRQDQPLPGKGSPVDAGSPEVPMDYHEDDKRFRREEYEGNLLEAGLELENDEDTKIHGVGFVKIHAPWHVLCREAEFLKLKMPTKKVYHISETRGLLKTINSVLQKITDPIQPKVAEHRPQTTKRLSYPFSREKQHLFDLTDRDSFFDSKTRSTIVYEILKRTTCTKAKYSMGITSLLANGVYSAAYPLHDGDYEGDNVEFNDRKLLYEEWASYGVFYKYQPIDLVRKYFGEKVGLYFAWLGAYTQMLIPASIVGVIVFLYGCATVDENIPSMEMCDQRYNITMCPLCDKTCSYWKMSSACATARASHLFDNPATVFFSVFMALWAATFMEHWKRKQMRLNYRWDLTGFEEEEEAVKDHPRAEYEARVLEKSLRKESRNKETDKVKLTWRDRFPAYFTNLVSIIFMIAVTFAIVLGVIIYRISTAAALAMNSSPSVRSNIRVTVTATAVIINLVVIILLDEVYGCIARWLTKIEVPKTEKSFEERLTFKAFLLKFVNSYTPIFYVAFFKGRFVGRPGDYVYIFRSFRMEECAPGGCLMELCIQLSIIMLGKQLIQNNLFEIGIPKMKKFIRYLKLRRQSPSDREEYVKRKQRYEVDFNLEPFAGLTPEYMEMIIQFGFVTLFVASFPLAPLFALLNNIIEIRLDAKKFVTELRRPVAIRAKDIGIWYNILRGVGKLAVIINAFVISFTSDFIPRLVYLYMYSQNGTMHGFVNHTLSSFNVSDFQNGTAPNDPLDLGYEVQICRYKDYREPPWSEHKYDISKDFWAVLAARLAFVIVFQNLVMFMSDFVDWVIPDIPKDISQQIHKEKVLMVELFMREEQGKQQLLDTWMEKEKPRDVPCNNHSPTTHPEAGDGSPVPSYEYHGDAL
NTR1 agonist = agonists of human NTR1, primary screen, imaging, U2OS cells, beta-arrestin-GFP, high content | Neurotensin receptor type 1 (Homo sapiens), P30989 | NTR1-U2OS beta-arrestin-GFP spot imaging, agonist mode | activation, % at 20 µM | hit rate 0.17% among 330,000 | AID 493036, 2011;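 active = activation at or above 40% of the spot to cytoplasm intensity ratio, with at least 20 cells analyzed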;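 also: 0% = DMSO without peptide and 100% = 100 nM NTR1 peptide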
ANO1 block = TMEM16A chloride channel inhibitors, primary screen, cell-based, HTS; Anoctamin-1 (Mus musculus), Q8BHY3; normalized B-score (activity score, 25-100; higher = stronger inhibition) at 10 µM; hit rate 1.2% among 310,000; AID 588511, 2011; HEK293 TMEM16A/YFP iodide influx fluorescence, ionomycin;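 active = ratio plate-corrected score three or more library SD toward inhibition, starting fluorescence score within five deviations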;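 also: score derived from kinetic fluorescence span divided by baseline fluorescence per well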
MEKK2wt confirm = modulators of MEK5 binding to wildtype MEKK2, confirmation, biochemical, single concentration, multiplex bead flow cytometry. shares compounds with MEKK3 PB1 HTS. Alexa488-MEK5 binding to MEKK2 WT; actives lie on both sides. hit rate 2.4% among 5,900. binding response (% of control), % at 10 µM; in the data active = binding response below about 16% or above about 210%; inactive = in between
MEKK2mut-MEK5 = mutant MEKK2 PB1-MEK5 binding signal retest – biochemical, single concentration, multiplex bead flow cytometry, confirmation | shares compounds with MEKK3 PB1 HTS | Alexa488-MEK5 binding to MEKK2 mutant | percent response, % at 10 µM | hit rate 2% among 5,900; in the data active = percent response mostly above about 71%, no sharp cut-off; inactive = mostly below about 38%;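 also: higher means compound restores mutant binding toward wildtype level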
MEKK3-MEK5 inh = MEKK3 wild-type PB1 binding to MEK5, inhibitors, confirmation, biochemical, bead multiplex flow cytometry, single concentration, wildtype | shares compounds with MEKK3 PB1 HTS | Alexa488-MEK5 binding to MEKK3; stronger effect = lower value | binding response (% of control), % at 10 µM | hit rate 1.8% among 5,900;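 active = binding response below 72% of control, or above a set upper limit, though filed actives all read lower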;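 also: 100% = DMSO only wells and 0% = binding blocked by excess unlabeled MEK5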
Starred values were filed as active, the others as inactive; i = inactive; . = no result given; [ ] = another dose, or the depositor's remark.

SMILES	MEKK2wt PB1 HTS	MEKK3 PB1 HTS	MEKK2 mut-MEK5	TMEM16A act	NTR1 agonist	ANO1 block	MEKK2wt confirm	MEKK2mut-MEK5	MEKK3-MEK5 inh
COC(=O)C(Cc1ccccc1)NC(=O)C12CC3CC(CC(C3)C1)C2 (stereo unspecified)	106.0	134.0*	0.0	i	-2.3	i	105.0	7.0	104.0
CCCCCCCCCCOC(=O)Cn1c(COc2ccccc2)[n+](C)c2ccccc21	226.0*	113.0	61.0*	i	30.7	i	230.0*	84.0*	114.0
N#Cc1ccc(CN2C=NS(=O)(=O)c3ccccc32)cc1	100.0	98.0	1.0	i	2.1	i	.	.	.
CCOC(=O)c1cn(Cc2ccccc2)nn1	101.0	131.0*	0.0	i	0.2	i	100.0	-3.0	105.0
Cc1ccc(S(=O)(=O)N(CCC(=O)O)c2ccccc2)cc1	99.0	93.0	-2.0	i	0.9	i	.	.	.
O=C(CSc1n[nH]c(=O)n1Cc1ccco1)Nc1ccccc1	123.0	128.0*	23.0	i	-0.5	i	69.0	-12.0	90.0
Cc1ccnc2nc(C(=O)OCC(=O)NCCc3ccc(Cl)cc3)nn12	104.0	135.0*	0.0	i	2.8	i	69.0	-24.0	62.0*
CCn1c(/N=C/c2ccccc2NS(=O)(=O)c2ccc(C)cc2)nc2ccccc21	104.0	137.0*	0.0	i	.	i	100.0	1.0	104.0
O=C(Nc1ccc2c(c1)OCO2)c1ccc(NC2CC2)c([N+](=O)[O-])c1	112.0	151.0*	1.0	i	0.6	i	100.0	-7.0	101.0
CC(C)CC(C(=O)NC(C)(C)C)N(Cc1ccccc1Cl)C(=O)c1snc(C(N)=O)c1N (stereo unspecified)	100.0	105.0	6.0	i	8.3	i	.	.	.
CC(C)(C)c1cc(C(=O)O)nn1-c1ccccc1	3.0*[inhibitor]	2.0*[inhibitor]	-26.0	i	-6.0	i	97.0	-4.0	96.0
COC(=O)c1[nH]c2ccccc2c1Sc1ccccc1	104.0	110.0	10.0	i	1.4	i	.	.	.
COC(=O)n1ccc(C(=O)Nc2ccccc2F)n1	3.0*[inhibitor]	3.0*[inhibitor]	-21.0	i	1.5	i	103.0	3.0	106.0
Cc1ccc(S(=O)(=O)/N=C2/NC(=O)/C(=C/c3ccncc3)S2)cc1	95.0	88.0	-1.0	.	1.2	i	.	.	.
NC(=O)CN1CCCN(S(=O)(=O)c2ccc(Br)cc2)CC1	3.0*[inhibitor]	2.0*[inhibitor]	-24.0	i	-4.6	i	100.0	-4.0	98.0
O=C(Nc1nnc(-c2ccc(Cl)cc2)o1)c1ccc(N2C(=O)CCC2=O)cc1	100.0	101.0	-2.0	i	0.0	i	.	.	.
CC1CCC(NC(=O)C(NC(=O)c2ccccc2)C(C)C)CC1 (stereo unspecified)	103.0	103.0	5.0	i	-0.3	i	.	.	.
Cc1nccc(-c2cccc(NC(=O)Nc3ccc(Cl)cc3)c2)n1	101.0	103.0	3.0	i	-0.3	i	.	.	.
C=CC[C@H]1CC(Cc2ccccc2)=C[C@H](CC=C)N1	99.0	98.0	-1.0	i	0.0	i	.	.	.
CN(C(=O)CSc1nnc(-c2ccccc2)c(-c2ccccc2)n1)C1CCS(=O)(=O)C1 (stereo unspecified)	112.0	137.0*	1.0	i	-2.4	i	103.0	1.0	101.0
O=C(CSCc1ccc(Cl)cc1Cl)Nc1nccs1	96.0	102.0	-5.0	i	0.0	i	.	.	.
CSCCC(NC(=O)c1ccccc1C)C(=O)O (stereo unspecified)	104.0	99.0	1.0	i	-1.2	i	.	.	.
CN(C)CCCN(C(=O)c1ccc(S(=O)(=O)N2CCCC2)cc1)c1nc2ccc(Br)cc2s1	181.0*	104.0	30.0*	i	0.1	i	234.0*	112.0*	127.0
CN(C)CCN1C(=O)c2oc3ccc(Cl)cc3c(=O)c2C1c1cccc(Br)c1 (stereo unspecified)	139.0*	129.0*	14.0	i	1.1	i	114.0	8.0	105.0
O=S(=O)(c1ccccc1)N1CCN(C(=S)Nc2ccc(F)cc2)CC1	103.0	134.0*	0.0	i	1.6	i	100.0	5.0	99.0
SMILES	MEKK2wt PB1 HTS	MEKK3 PB1 HTS	MEKK2 mut-MEK5	TMEM16A act	NTR1 agonist	ANO1 block	MEKK2wt confirm	MEKK2mut-MEK5	MEKK3-MEK5 inh
CCCNC(=O)NC(=O)COC(=O)c1cccc(NS(=O)(=O)c2ccc(F)c(F)c2)c1	96.0	101.0	-2.0	i	0.2	i	.	.	.
COc1ccc(-c2ccc3nnc(SCC(=O)N4CCCC4)n3n2)cc1	.	.	.	i	0.9	i	.	.	.
CCN(CC)C(=O)c1c([N+](=O)[O-])c(C(C)(C)C)nn1C	111.0	140.0*	1.0	i	1.9	i	104.0	1.0	106.0
COc1ccc2[nH]c(C)c(CCNC(=S)Nc3cccc(C)c3)c2c1	1.0*[inhibitor]	1.0*[inhibitor]	-14.0	i	1.3	i	93.0	-6.0	98.0
Cc1cc(C)n2nc(-c3ccsc3-n3c(C)ccc3C)cc2n1	9.0*[inhibitor]	94.0	1.0	i	0.2	i	96.0	3.0	103.0
CCC1CCCCN1S(=O)(=O)c1ccc(C(=O)Nc2nnc(C3CC3)o2)cc1 (stereo unspecified)	90.0	96.0	-4.0	i	2.8	i	.	.	.
COc1ccccc1CNC(=O)CN(c1cccc([N+](=O)[O-])c1)S(C)(=O)=O	-2.0*[inhibitor]	1.0*[inhibitor]	-22.0	i	1.8	i	96.0	-11.0	97.0
CCOC(=O)c1c(NC(=O)COC(=O)c2nc(Cl)ccc2Cl)sc2c1CCC2	101.0	102.0	1.0	i	4.5	i	.	.	.
CCOC(=O)N1CCN(C(=O)c2ccc3c(=O)n(-c4ccc(F)cc4)c(=S)[nH]c3c2)CC1	0.0*[inhibitor]	1.0*[inhibitor]	-21.0	i	-1.1	i	94.0	-1.0	87.0
COc1cccc(NC(=O)c2nc3ncccn3n2)c1	2.0*[inhibitor]	2.0*[inhibitor]	-18.0	-5.4*	3.1	i	105.0	3.0	102.0
CCCCNC(=S)N(C)/N=C/c1ccc(OCC(=O)Nc2c(C)cc(C)cc2C)c(OC)c1	98.0	129.0*	-1.0	i	0.9	i	107.0	0.0	104.0
